{"source": "PubChem BioAssay AID504832", "about": "(National Center for Advancing Translational Sciences (NCATS), 2011)", "note": "The whole screen tested about 310,000 compounds, of which about 18,000 (5.8%) were called active. About 22% were inconclusive and are not listed. The full list was thinned out, with actives kept by preference. A number with no mark means an inactive call. The call rests on the fitted dose curve; in most records, active means well fitted inhibition curve with a large enough effect; inconclusive means small, poorly fitted or top-dose-only effect, or another doubt; inactive means no such curve, though single readings can be large or run the other way."}
{"test": "Primary qHTS for delayed death inhibitors of the malarial parasite plastid, 48 hour incubation; further: potency means the concentration at half of the fitted maximal effect; on activity change, negative = inhibition: on the % scale 0 is the no-effect control and ±100 the full control effect", "settings": "P. falciparum luciferase growth in erythrocytes; series mostly up to 28.7 µM; activity change, negative = inhibition: at the top concentration", "procedure,_shortened": "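Growth was read as firefly luciferase luminescence after a 48 h, 37 C, 5% CO2 exposure of compounds to reporter-bearing P. falciparum cultures (0.1% parasitemia, 2% hematocrit final) in Albumax-supplemented RPMI 1640.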"}
{"compound": "COc1ccc(C(=O)Nc2ccc(NC(=O)C(C)C)nc2)cc1", "activity change, negative = inhibition": "7.77%"}
{"compound": "CC(C)(C)C(=O)Cn1c(NCCO)nc2ccccc21", "activity change, negative = inhibition": "2.22%"}
{"compound": "CCCS(=O)(=O)N1CCCC(C(=O)N2CCN(c3ccccc3)CC2)C1", "note": "(stereo not drawn)", "activity change, negative = inhibition": "44.2%"}
{"compound": "COc1ccc(CN2CCNC(=O)C2CC(=O)NCc2cn[nH]c2-c2ccccc2)c(F)c1", "note": "(stereo not drawn)", "activity change, negative = inhibition": "-21.3%"}
{"compound": "O=C(NCc1ccco1)C(c1ccncc1)N(C(=O)Cn1nnc2ccccc21)c1ccccc1", "note": "(stereo not drawn)", "activity change, negative = inhibition": "-14%"}
{"compound": "CCOc1ccc(NC(=O)COc2ccc(C(=O)N3CCC(C(N)=O)CC3)cc2OC)cc1", "activity change, negative = inhibition": "46.2%"}
{"compound": "COc1ccc(Cl)cc1NC(=O)c1cccc(N2C(=O)C3CC=CCC3C2=O)c1", "note": "(stereo not drawn)", "activity change, negative = inhibition": "20.4%"}
{"compound": "N=C(N)SCc1cccc2ccccc12", "Potency": "9.28 µM (active)"}
{"compound": "CCCOC(=O)c1cc2ccccc2oc1=O", "activity change, negative = inhibition": "-10.7%"}
{"compound": "CCCCn1c(SCC(=O)N2CCC(C(=O)OCC)CC2)nc2cc(S(N)(=O)=O)ccc21", "Potency": "13.1 µM (active)"}
{"compound": "Cc1ccc(N2CCN(c3ccc([N+](=O)[O-])cn3)CC2)c(C)c1", "activity change, negative = inhibition": "-8.92% [at 0.00184 µM]"}
{"compound": "COc1cccc(CNCc2ccc3c(c2)OCO3)c1", "activity change, negative = inhibition": "-0.266%"}
{"compound": "CCC(=O)NC(=S)Nc1ccc(NC(=O)c2ccco2)c(Cl)c1", "activity change, negative = inhibition": "10.8%"}
{"compound": "CCOc1ccc(S(=O)(=O)N2CCN(C(=S)NCC3CCCO3)CC2)cc1", "note": "(stereo not drawn)", "Potency": "5.22 µM (active)"}
{"compound": "CC(C)(C)C1CCC(C(=O)NCC(c2cccs2)N2CCOCC2)CC1", "note": "(stereo not drawn)", "activity change, negative = inhibition": "-4.52%"}
{"compound": "O=S(=O)(c1ccc(SCc2ccccc2)nc1)N1CCCCCC1", "activity change, negative = inhibition": "-6.45%"}
{"compound": "CCn1c(=O)c(C(=O)NCc2ccc3c(c2)OCO3)c(O)c2ccccc21", "activity change, negative = inhibition": "9.48%"}
{"compound": "CC1(C)CC(=O)C(C2=NC(C)(C)Cc3ccccc32)=C(O)C1", "activity change, negative = inhibition": "-7.07%"}
{"compound": "CC(C)[C@H](NC(=O)N1CCn2c1nc1ccccc12)C(=O)NCc1ccc2c(c1)OCO2", "activity change, negative = inhibition": "-9.51%"}
{"compound": "Cc1nn(-c2ccccc2)c(C)c1NC(=O)COc1ccc(Cl)cc1Cl", "activity change, negative = inhibition": "-13.7%"}
{"compound": "COc1c(C)cccc1C(=O)Nc1cc(Cl)ccc1N1CCOCC1", "activity change, negative = inhibition": "-1.23%"}
{"compound": "O=C(COC(=O)Cn1[nH]c(=O)c2ccccc2c1=O)Nc1c(Cl)cccc1C(F)(F)F", "activity change, negative = inhibition": "36.6%"}
{"compound": "CCC1=Nc2cc(C(=O)NCCN3CCCC3)ccc2Sc2ccc(C)cc21", "Potency": "10.4 µM (active)"}
{"compound": "CC(C)CNS(=O)(=O)c1ccc(CCC(=O)NCc2ccc(Cl)cc2)cc1", "activity change, negative = inhibition": "-15.5%"}
{"compound": "CC[C@H]1CN2CCc3cc(OC)c(OC)cc3[C@@H]2C[C@@H]1C[C@H]1NCCc2cc(OC)c(OC)cc21", "Potency": "0.0828 µM (active)"}
{"compound": "CCc1ccc(NC(=O)CS(=O)CC(=O)N2CCN(c3ccccc3F)CC2)cc1", "note": "(stereo not drawn)", "activity change, negative = inhibition": "0.939%"}
{"compound": "COc1ccc(CCn2c(-c3ccco3)nc3nc4ccccc4nc32)cc1OC", "activity change, negative = inhibition": "-18.5%"}
{"compound": "CCCCCc1c(C)nc(N2CCN(Cc3ccc4c(c3)OCO4)CC2)[nH]c1=O", "activity change, negative = inhibition": "4.7%"}
{"compound": "CN(CC(=O)NCc1ccncc1)S(=O)(=O)c1ccc(Br)cc1", "activity change, negative = inhibition": "5.28%"}
{"compound": "CC1CCN(C(=O)CCNC(=O)c2ccccc2)CC1", "activity change, negative = inhibition": "78.1%"}
{"compound": "Cc1cc(=O)n2nc(N3CCC(C(=O)Nc4c(F)c(F)c(F)c(F)c4F)CC3)sc2n1", "activity change, negative = inhibition": "-2.44%"}
{"compound": "Cc1cccc(/C=N/NC(=O)CNc2cccc3ccccc23)n1", "activity change, negative = inhibition": "26.1%"}
{"compound": "O=C(CC1N=C2c3ccccc3N=C(SCc3ccccc3Cl)N2C1=O)NCc1ccco1", "note": "(stereo not drawn)", "Potency": "4.65 µM (active)"}
{"compound": "COc1ccccc1C(=O)NC(CCSC)C(=O)N1CCN(C(C)=O)CC1", "note": "(stereo not drawn)", "activity change, negative = inhibition": "0%"}
{"compound": "O=C(NCCCO)c1cc2c([nH]c3ccccc32)c(-c2ccc(F)cc2)n1", "Potency": "9.28 µM (active)"}
{"compound": "CCc1nnc(NC(=O)CSc2nc3ccccc3c(=O)n2CCCOC)s1", "activity change, negative = inhibition": "-14.1%"}
{"compound": "FC(F)(F)c1cnc(Oc2ccccc2-c2nnc(-c3ccc(Cl)cc3)o2)c(Cl)c1", "Potency": "4.15 µM (active)"}
{"compound": "Cc1ccc(-c2cc(C(=O)NC3CCN(Cc4ccccc4)CC3)c3ccccc3n2)cc1", "Potency": "13.1 µM (active)"}
{"compound": "Cc1cn([C@H]2CC(F)[C@@H](CO)O2)c(=O)[nH]c1=O", "note": "(stereo partly drawn)", "activity change, negative = inhibition": "0.676%"}
{"compound": "O=C(c1cc2ccccc2o1)N1CCN(c2cccc(C(F)(F)F)c2)CC1", "activity change, negative = inhibition": "7.94%"}
{"compound": "COc1ccc2c(c1)C(NS(=O)(=O)OCC(Cl)(Cl)Cl)CCC2", "note": "(stereo not drawn)", "activity change, negative = inhibition": "2.43%"}
{"compound": "CCC(C)N1CC(=O)N2Cc3[nH]c4ccccc4c3C[C@H]2C1=O", "note": "(stereo partly drawn)", "activity change, negative = inhibition": "-9.23%"}
{"compound": "O=C(COc1coc(CN2CCN(c3ccccc3F)CC2)cc1=O)N1CCc2ccccc21", "activity change, negative = inhibition": "-10.4%"}
{"compound": "COc1cccc(C(=O)N2CCCC(CCC(=O)NCc3ccc(F)c(F)c3)C2)c1", "note": "(stereo not drawn)", "activity change, negative = inhibition": "-0.317%"}
{"compound": "CC(=O)Nc1ccc(NC(=O)CSc2nnnn2-c2ccccc2F)cc1", "activity change, negative = inhibition": "7.75%"}
{"compound": "N#CCSc1nn(-c2ccc(F)cc2)c(=S)s1", "Potency": "5.86 µM (active)"}
{"compound": "O=C(OC1CCOC1=O)c1cccc(S(=O)(=O)Nc2ccc(F)cc2)c1", "note": "(stereo not drawn)", "activity change, negative = inhibition": "-6.89%"}
{"compound": "CC(C)[C@@H](C(=O)O)N(Cc1cccc(CN([C@H](C(=O)O)C(C)C)S(C)(=O)=O)c1)S(C)(=O)=O", "activity change, negative = inhibition": "39.7%"}
{"compound": "O=C1NC(c2cccc(Cl)c2)Nc2ccccc21", "note": "(stereo not drawn)", "activity change, negative = inhibition": "34.8%"}
{"compound": "CC(C)c1ccc(NC(=O)Cn2ncc3ccccc32)cc1", "activity change, negative = inhibition": "87.8%"}
{"compound": "CC1(C)O[C@@H]2[C@H](O1)[C@@H](CO)O[C@H]2n1c(N2CCCCC2)nc2c(N)ncnc21", "activity change, negative = inhibition": "-1.31%"}
{"compound": "O=C(CNC(=O)OCc1ccccc1)NC1CCCCNC1=O", "note": "(stereo not drawn)", "activity change, negative = inhibition": "0.406%"}
{"compound": "O=C(O)CC(c1ccccc1F)N1Cc2ccccc2C1=O", "note": "(stereo not drawn)", "activity change, negative = inhibition": "16.6%"}
